Where “and” joins values, the source holds several entries; their conditions need not be identical. Equal entries are not always repeated. Records with an inconclusive call do not appear. Entries that show only a call come without a potency. Calls of active or inactive are those of the source. The call rests on the fitted dose curve; in most records, active means well fitted cell-killing curve with a large enough effect in the repeat runs; inconclusive means weak or mixed curves; inactive means flat fitted curve, though single readings scatter.
Experiment: qHTS RealTime-Glo MT Cell Viability Assay in HepG2 cells - 16 hour (AID 1224885); further: nearly all actives have a fitted effect of over 50% in size
Settings: RealTime-Glo luminescence; series mostly up to 76.8 µM
Summary of the method: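 Real-time, nonlytic viability: 600 HepG2 cells/well mixed with NanoLuc enzyme plus prosubstrate; 5 h settle, compound (DMSO) added by pintool; luminescence monitored over 40 h at 37 C.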
With CCN(CC)c1ccc2c(C)cc(=O)oc2c1 the Potency was “inactive”.
For CCCN[C@H]1CCc2nc(N)sc2C1, the Potency was “inactive”.
For CC(C)(C)c1ccccc1, the Potency was “inactive”.
In the case of NC12CC3CC(CC(C3)C1)C2, the Potency is reported as “inactive”.
For NC(N)=NC(=O)Cc1c(Cl)cccc1Cl, the Potency was “inactive”.
With CC(C)(C)NC(=O)[C@@H]1CN(Cc2cccnc2)CCN1C[C@@H](O)C[C@@H](Cc1ccccc1)C(=O)N[C@H]1c2ccccc2C[C@H]1O the Potency was “inactive”.
With CCCCCCCCCCCCCC[P+](CCCC)(CCCC)CCCC the Potency was 21.8 µM (active) and 15.5 µM (active).
In the case of CCCNC(C)C(=O)Nc1ccccc1C (configuration not stated), the Potency is reported as “inactive”.
In the case of CCOc1ccccc1C(N)=O, the Potency is reported as “inactive”.
With CC(=O)CC(C)=O the Potency was “inactive”.
In the case of O=c1n(CC2CO2)c(=O)n(CC2CO2)c(=O)n1CC1CO1 (configuration not stated), the Potency is reported as “inactive”.
With NNCCc1ccccc1 the Potency was “inactive”.
In the case of CC1COC(=O)O1 (configuration not stated), the Potency is reported as “inactive”.
In the case of CC1=CC(=O)c2ccccc2C1=O, the Potency is reported as 43.6 µM (active).
With O=Nc1ccc(Nc2ccccc2)cc1 the Potency was 43.6 µM (active).
For Oc1ccc(Cl)cc1Cc1cc(Cl)ccc1O, the Potency was “inactive”.
In the case of CCCCOCCOC(=O)c1ccccc1C(=O)OCCOCCCC, the Potency is reported as “inactive”.
With CCn1cc(C(=O)O)c(=O)c2cc(F)c(N3CCNC(C)C3)c(F)c21 (configuration not stated) the Potency was “inactive”.
In the case of O=C(O)CP(=O)(O)O, the Potency is reported as “inactive”.
With CCN(CC)C(=O)Nc1ccc(OCC(O)CNC(C)(C)C)c(C(C)=O)c1 (configuration not stated) the Potency was “inactive”.
In the case of CCOc1ccc2c(c1)C(C)=CC(C)(C)N2, the Potency is reported as “inactive”.
With COc1ccc(Cc2cnc(N)nc2N)cc1OC the Potency was “inactive”.
In the case of Cc1occc(=O)c1OC(=O)C(C)C, the Potency is reported as “inactive”.
For CC(=O)C1=C(C)[C@@H]2C[C@@]3(C1)[C@H](C)CC[C@H]3C2(C)C, the Potency was “inactive”.
With O=C(O)c1cccc(C(=O)O)c1 the Potency was “inactive”.
For c1ccc2cc3c(ccc4ccccc43)cc2c1, the Potency was “inactive”.
For CC[C@@H](N)CO, the Potency was “inactive”.
For Cc1scc2c1N(C(=O)CN1CCN(C)CC1)c1ccccc1NC2=O, the Potency was “inactive”.
For CC(N)=O, the Potency was “inactive”.
With O=C1OC2(c3ccc(O)cc3Oc3cc(O)ccc32)c2ccccc21 the Potency was “inactive”.
For c1ccc2n[nH]nc2c1, the Potency was “inactive”.
In the case of Oc1c(Cl)cc(Cl)c(Cl)c1Cc1c(O)c(Cl)cc(Cl)c1Cl, the Potency is reported as “inactive”.
In the case of c1ccc2c(c1)CCCC2C1=NCCN1 (configuration not stated), the Potency is reported as “inactive”.
With CN1C(=O)c2ccc([N+](=O)[O-])cc2C1=O the Potency was “inactive”.
With Cc1cc(Cc2cc(C)cc(C(C)(C)C)c2O)c(O)c(C(C)(C)C)c1 the Potency was 43.9 µM (active) and 43.6 µM (active).
In the case of CCN(CC)CCOc1ccc(/C(=C(\Cl)c2ccccc2)c2ccccc2)cc1, the Potency is reported as 31.6 µM (active) and 23.9 µM (active).
With NCCO the Potency was “inactive”.
Potency means the concentration at half of the fitted maximal effect.
